# According to publication PMC5540273 (PLoS ONE, 2017):
# System: FLT4
# Details: concentration: 1 μM,replicates: in singlicate; n = 1
# 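Also: KINOMEscan kinase panel screen.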
row,SMILES,%Inh
1,O=C(Nc1cccc(C(F)(F)F)c1)c1cccc(Oc2ccc3nccn3n2)c1,78%
2,CCCC(=O)Nc1n[nH]c2ncccc12 [SB-601436],0%
3,C[C@@H]1CNc2c(sc3ccc4nc(-c5ccc(O)cc5)ccc4c23)C(=O)N1,0%
4,COC(=O)c1cccc(NC(=O)NC2CCN(c3ccnc(NCc4ccc(F)cc4)n3)CC2)c1 [GSK1379860],38%
5,CC(=O)Nc1ccc(-c2cc3ncnc(SCC(=O)O)c3s2)cc1,0%
6,NC(=O)c1ccc(-c2cc3ncnc(SCC(=O)O)c3s2)cc1,0%
7,C[C@@H]1CCN(C(=O)N2CCCC2)C[C@@H]1N(C)c1ncnc2[nH]ccc12,6%
8,CCn1c(-c2nonc2N)nc2cncc(Br)c21 [SB-738004],19%
9,Cc1ccc(CC(=O)N2CCc3cc(-c4cn(C)c5ncnc(N)c45)ccc32)cc1 [GSK2634758],0%
10,Nc1nccc(-c2ccc3c(N)n[nH]c3c2)n1 [GSK1034945],11%
11,COc1cccc(C2=C(Nc3cccc(Cl)c3)C(=O)NC2=O)c1 [SB-341556],15%
12,Cc1n[nH]c2cc(Nc3ccnc(Nc4cccc(CN5CCOCC5)c4)n3)ccc12 [GW682569],65%
13,Cl.Cl.NC[C@H](CC1CCCCC1)NC(=O)c1ccc(-c2ccnc3[nH]ccc23)s1 [GSK1581428],13%
14,COc1cc2c(Nc3ccc(NC(=O)c4ccccc4)cc3)ncnc2cc1OCCCN1CCOCC1 [GSK301329],5%
15,C[C@@H](Oc1cc(-n2cnc3ccc(-c4ccncc4)cc32)sc1C(N)=O)c1ccccc1Cl [GSK483724],37%
16,NC(=O)Nc1sc(-c2ccc(F)cc2)cc1C(N)=O [GW789449],31%
17,CN(c1ccc2c(c1)nc(NCc1ccc(F)cc1)n2C)c1ccnc(Nc2ccc(CS(C)(=O)=O)cc2)n1.Cl [GW813244],99.9%
18,c1ccc(Oc2ccc(Nc3ccnc4ccc(-c5ccccn5)cc34)cc2)cc1 [GW407034],3%
19,CS(=O)c1ccc(-c2coc3ccc(-c4n[nH]c(=O)o4)cc23)cc1 (stereo not shown),3%
20,CCN1CCN(CCCC(=O)Nc2n[nH]c3nc(-c4ccc(O)cc4)c(Br)cc23)CC1 [SB-731579],0%
21,CC(=O)c1c(-c2ccncc2)[nH]c(-c2ccncc2)c1C [GW493036],0%
22,CSc1nccc(-c2c(-c3ccc(F)cc3)ncn2CCCN2CCOCC2)n1.Cl [SB-217146],0%
23,CN1CCN(CCNc2nc3cc(Oc4ccc(NC(=O)Nc5cc(C(F)(F)F)ccc5F)cc4)ccc3[nH]2)CC1.Cl.Cl [GW768504],49%
24,C[C@@H](Oc1cc(-n2cnc3cc(-c4ccncc4)ccc32)sc1C(N)=O)c1ccccc1Cl [GSK479719],97.1%
25,O=C(Nc1cccc(Oc2ccc3nccn3n2)c1)Nc1cccc(C(F)(F)F)c1,99%
